Measured values published in PubChem BioAssay AID463173 (ICCB-Longwood Screening Facility, Harvard Medical School, 2010).
Among all 52,000 compounds or so, about 4,300 (8.3%) were called active. Rule as the data show it: active = survival mostly below about 52% (no sharp cut-off); inactive = mostly above about 56%. Many of the other results were omitted from the sample, so actives are more common in it than they were.

System: DeltatarO mutant
Assay: S. aureus survival, RN4220 and DeltatarO strains – OD600, teichoic acid synthesis inhibitors, primary screen (AID 463173)
Settings: S. aureus RN4220 wild type/DeltatarO growth, OD600, 18 h, hits give low values, screened at 18.75 µg/mL (by protocol)

Row | SMILES | survival
1 | CCOc1ccc(CNC(=O)c2ccc3oc(=O)n(Cc4ccccc4)c3c2)cc1 | 79% (inactive)
2 | CCN(CC)CCNc1nc2c(c(=O)n(C)c(=O)n2C)n1CCc1ccccc1 | 103% (inactive)
3 | COCCCN(Cc1ccco1)C(=O)c1cc2c(s1)-c1ccccc1OC2 | -3% (active)
4 | CC1(c2ccc(Cl)cc2)NC(=O)CS1 (stereo unspecified) | 96% (inactive)
5 | CCc1ccc2nc(N(CCN(CC)CC)C(=O)c3ccco3)sc2c1 | 54% (inactive)
6 | Cc1ccc(CN2C(=O)CN(C3CCCCCC3)C(=O)C2c2ccc(F)cc2)cc1 (stereo unspecified) | 6% (active)
7 | Cc1ccc(-c2nn3c(=O)cc(CN4CCN(C(=O)c5ccc(C(C)(C)C)cc5)CC4)nc3s2)cc1 | 67% (inactive)
8 | Oc1c(C(c2ccccc2)N2CCOCC2)sc2nc(-c3ccco3)nn12 (stereo unspecified) | 69% (inactive)
9 | c1ccc(CN2CCCN(c3nc4c(c(NCCN5CCOCC5)n3)CCCC4)CC2)cc1 | 103% (inactive)
10 | CCCC1(C(=O)OC)NC(c2ccc(OC)c(OC)c2)C2C(=O)N(c3ccc4c(c3)OCO4)C(=O)C21 (stereo unspecified) | 84% (inactive)
11 | Cc1cccc(OCc2cc(=O)n3c(-c4ccccc4)csc3n2)c1C | 77% (inactive)
12 | CCC(=O)OC1=C(C(C)=O)N(Cc2ccccc2)S(=O)(=O)c2ccccc21 | 62% (inactive)
13 | COc1cccc(C(=O)N2c3cc(C)ccc3C(C)(c3ccccc3)CC2(C)C)c1 (stereo unspecified) | 1% (active)
14 | O=C(Cc1csc2ccccc12)NCc1cccc(Br)c1 | 84% (inactive)
15 | O=C(c1ccc(F)cc1)n1nc(-c2ccccc2)nc1NCc1ccc(F)cc1 | 30% (active)
16 | C=CCNc1nc(Cl)nc(Cl)n1 | 99% (inactive)
17 | O=C(Nc1ccccc1C(F)(F)F)c1ccncc1 | 91% (inactive)
18 | Cc1ccc(CCNC(=O)c2oc(=O)c3ccccc3c2-c2ccc(C)cc2)cc1 | 28% (active)
19 | CCN(CC)C(=O)C1CCN(c2nnc(C)c3c(C)n(-c4ccc(Cl)cc4)nc23)CC1 | 95% (inactive)
20 | Cc1ccccc1Cc1c(C)nc2nc(SCC(=O)N(C)c3ccccc3)nn2c1C | 78% (inactive)
21 | COc1ccc(-c2noc(-c3ccccc3NC(=O)c3cc(OC)c(OC)c(OC)c3)n2)cc1 | 34% (active)
22 | Cc1ccc(NC(=O)c2nc(S(C)(=O)=O)ncc2N(Cc2ccco2)Cc2cccs2)c(C)c1 | 38% (active)

Row | SMILES | survival
23 | C#CCn1c(/C=C/c2ccc(Cl)cc2)nc2ccccc21 | 10% (active)
24 | Cc1ccc(C(=O)Nc2ccc(F)cc2)cc1S(=O)(=O)N1CCCCCC1 | 69% (inactive)
25 | O=C(NCCc1ccccc1)c1ccc2nc(CCc3ccccc3)oc2c1 | 32% (active)
26 | Cc1cccc(-c2cc(-c3ccccc3)nc(SCC(=O)Nc3ccccc3)c2C#N)c1 | 67% (inactive)
27 | CCOc1ccc(NC(=O)c2cnn3c2NC(C)=C(C(=O)Nc2ccc(Cl)cc2)C3c2ccc(OC)c(OC)c2)cc1 (stereo unspecified) | 59% (inactive)
28 | Cc1c(-c2cccc(NC(=O)Nc3ccc(Cl)cc3)c2)nc2ncccn12 | -2% (active)
29 | Cc1ccc(CN2C(=O)CN(C3CCC(C)CC3)C(=O)C2c2ccc(F)cc2)cc1 (stereo unspecified) | 91% (inactive)
30 | Cc1ccc(C(=O)Nc2nnc(S(=O)(=O)N3CCOCC3)s2)cc1 | 68% (inactive)
31 | COc1cccc(N2C(=O)CSC23C(=O)N(Cc2ccccc2)c2ccccc23)c1 (stereo unspecified) | 80% (inactive)
32 | CNC(=S)N1C2CCC1CC(NC(=O)NC13CC4CC(CC(C4)C1)C3)C2 (stereo unspecified) | 79% (inactive)
33 | COc1ccc(CNC(=O)c2cnc(N(C)C)nc2)cc1 | 73% (inactive)
34 | Cc1ccccc1CNCc1c(C(=O)O)c(C)n(Cc2ccc(F)cc2Cl)c1C | 59% (inactive)
35 | CC(=O)Nc1nc(-c2cccs2)nc2c1c(=O)oc1ccccc12 | 92% (inactive)
36 | O=C(Nc1ccc(Cl)cc1)c1cc2c(-c3ccccc3)nn(-c3ccccc3)c2s1 | 51% (inactive)
37 | COc1ccc(OCC(O)Cn2c(C(C)C)nc3ccccc32)cc1 (stereo unspecified) | 88% (inactive)
38 | CCCc1ccc(OC(C)c2nc(-c3ccc(-n4cccc4)cc3)no2)cc1 (stereo unspecified) | 52% (active)
39 | O=C(NCC1CCCO1)C1CCCN1C(=O)Nc1ccc(Cl)cc1 (stereo unspecified) | 84% (inactive)
40 | CCC(=O)Nc1ccccc1-c1nc2ccccc2n(CC(=O)c2ccc(Br)cc2)c1=O | 29% (active)
41 | CCOC(=O)c1c(NC(=O)c2ccc(OCC)c(Br)c2)sc2c1CCCC2 | 74% (inactive)
42 | COc1ccc(Cl)cc1-n1c(CCC(=O)O)ccc1-c1ccc(C)cc1 | 73% (inactive)
43 | CC(C)c1ccc(C2c3c(-c4ccccc4O)n[nH]c3C(=O)N2Cc2ccncc2)cc1 (stereo unspecified) | 88% (inactive)
44 | NC(=O)CN1C(=O)C2(SCC(=O)N2c2cccc(F)c2)c2ccccc21 (stereo unspecified) | 78% (inactive)

Row | SMILES | survival
45 | Cc1ccc(C)c(NC(=O)CCc2nc(-c3ccc(C(C)(C)C)cc3)no2)c1 | 69% (inactive)
46 | O=c1c2ccc(N3CCOCC3)c3cccc(c32)c2nc3ccccc3n12 | 90% (inactive)
47 | CCOC(=O)c1cc(OC(=O)c2cccc(C)c2)n(-c2ccccc2)n1 | 59% (inactive)
48 | Cc1ccc(/C=C/c2onc(C)c2S(=O)(=O)N2CCC(C(=O)N3CCN(c4ccccc4F)CC3)CC2)cc1 | 116% (inactive)
49 | Cc1cccc(C(=O)Nc2ccc3oc(-c4cccc5c(Br)cccc45)nc3c2)c1 | 67% (inactive)
50 | COCCNc1nc2c(S(=O)(=O)c3ccc(C)c(C)c3)nnn2c2ccc(Cl)cc12 | 89% (inactive)
51 | Cc1cc(Nc2ccccc2F)n2nc(-c3ccccc3)nc2n1 | 47% (inactive)
52 | COc1cccc(C2C(C(=O)Nc3ccc(C)cc3C)=C(C)Nc3c(C(=O)Nc4cccc(C)c4)cnn32)c1OC (stereo unspecified) | 94% (inactive)
53 | Cc1ccc(S(=O)(=O)N2CCOCC2)cc1C(=O)Nc1ccccc1C(=O)O | 83% (inactive)
54 | COc1ccc(NCc2nc3ccccc3n2CCOc2ccccc2C)cc1 | 32% (active)
55 | CC(=O)Nc1ccc(NC(=O)CCCn2nc(C)c3sc4ccccc4c3c2=O)cc1 | 83% (inactive)
56 | COc1ccc(CNC(=O)CSc2nc3ccccc3nc2Cc2ccccc2OC)cc1 | 70% (inactive)
57 | CNC(=O)C1c2ccccc2Oc2ccccc21 | 91% (inactive)
58 | CC(C)c1ccc(NS(=O)(=O)c2ccc3[nH]cc(C(=O)NC4CCCCC4)c(=O)c3c2)cc1 | 14% (active)
59 | CCC(C)NC(=O)c1cc2c(Cl)nc3ccc(C)cc3c2s1 (stereo unspecified) | 65% (inactive)
60 | CCOc1ccc(NC(=O)c2ccc(F)c(S(=O)(=O)N(CC)Cc3ccccc3)c2)cc1 | 78% (inactive)
61 | COc1ccccc1NC(=O)C(=O)c1cc(C)n(-c2cc(C)cc(C)c2)c1C | 117% (inactive)
62 | COc1ccc(Br)cc1CNC(=O)CN1C(=O)CCCc2ccccc21 | 80% (inactive)
63 | Cc1c(C(=O)NCc2cccc(Br)c2)oc2ccc3c(c12)C(=O)CC(C)(C)O3 | 61% (inactive)
64 | CC1(C)CC(=O)C2=C(C1)OC(N)=C(C#N)C2c1ccc2c(c1Cl)OCO2 (stereo unspecified) | 97% (inactive)
65 | COc1cc(NC(=O)c2cc3c(=O)n(Cc4cccs4)ccc3nc2C)cc(OC)c1OC | 0% (active)
66 | Cc1ccc(Cn2nnc3c(=O)[nH]c(C4CCCN(C(=O)c5ccco5)C4)nc32)cc1 (stereo unspecified) | 91% (inactive)
